# Laboratory results published in the supplement of paper PMC3334620.
# In all, about 33,000 sequences were measured (“E-score (-0.5 to 0.5)”: median about -0.016, highest 2% from about 0.32 on). The entries come from a sample that favours the highest values as a whole.
# Biological target: T1, Stp1 (UniProt B3LFK1)
# T1 sequence: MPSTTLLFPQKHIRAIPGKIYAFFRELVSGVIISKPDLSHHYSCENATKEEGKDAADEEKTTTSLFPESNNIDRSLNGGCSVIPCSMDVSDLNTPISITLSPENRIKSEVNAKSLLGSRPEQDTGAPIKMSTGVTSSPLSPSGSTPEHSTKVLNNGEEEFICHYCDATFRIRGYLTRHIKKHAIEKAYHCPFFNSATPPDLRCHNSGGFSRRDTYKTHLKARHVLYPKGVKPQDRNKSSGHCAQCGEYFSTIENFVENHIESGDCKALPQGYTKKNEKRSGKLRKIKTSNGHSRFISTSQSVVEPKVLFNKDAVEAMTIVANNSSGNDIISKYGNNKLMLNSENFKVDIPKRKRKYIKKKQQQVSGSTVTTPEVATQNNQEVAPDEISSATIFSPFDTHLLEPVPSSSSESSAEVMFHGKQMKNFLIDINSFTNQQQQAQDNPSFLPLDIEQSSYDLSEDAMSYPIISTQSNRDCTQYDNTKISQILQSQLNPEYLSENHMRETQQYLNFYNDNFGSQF
# Assay: PBM E-score (8-mer binding enrichment) (E-score (-0.5 to 0.5)); higher = stronger / more preferred TF binding
# Conditions: protein concentration: 200 nM; construct: GST-full length
# How it was run: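 For each ungapped eight-base word taken together with its reverse complement, the Universal PBM Analysis Suite assigned an E-score. Binding data came from GST-tagged yeast transcription factors, applied at about 100-200 nM, on universal all-10-mer Agilent arrays made double-stranded by primer extension. Fluorescent anti-GST marked bound protein, and scans were normalised with masliner.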
row,Sequence,PBM E-score
1,CGGCAAAA,0.357
2,GCCGTGAA,0.361
3,CGCGTCCG,-0.0671
4,ACCGCCGC,0.389
5,CCCACGGC,0.417
6,AGCCGAAC,-0.0533
7,CAACCACG,0.0433
8,CTTCTAGC,-0.0527
9,AGGTGCCG,0.385
10,AAGTCTGT,-0.193
11,GCGATGTA,0.16
12,AAAGGCAC,0.392
13,CGTGCAAC,0.138
14,CAGGGCGG,-0.116
15,AGGTTGCC,-0.0941
16,CACGCCGA,0.0798
17,ACAGCCGA,-0.0659
18,AAATGCCT,0.285
19,TCCGGCGA,0.1
20,AGCATTAA,-0.0764
21,ACCGTTGA,-0.134
22,GTATACCA,0.0622
23,CCCACGGA,0.00496
24,ACCCGAGA,-0.282
25,ATGCTTGC,-0.24

row,Sequence,PBM E-score
1,GAAGGCGC,0.333
2,AGCTGCAC,-0.111
3,CGATTAGA,0.083
4,GGAACTTA,-0.0446
5,CTGTAGCC,0.041
6,TACGGTAA,0.157
7,TCGTGGCA,0.102
8,CCCTCGTA,-0.0643
9,AAGCGGAT,-0.0611
10,AGTATATC,0.0639
11,CCATAAAG,-0.0597
12,ATTGATTC,0.265
13,ACACAAGT,0.00705
14,AGCCGTTG,0.26
15,CTACGGCC,0.126
16,GACGGCGC,0.451
17,AGGCTAAG,-0.0187
18,CAGTACGC,-0.111
19,AAGGGATA,-0.00219
20,CGAGAAGC,-0.112
21,ATCGGCGA,0.0557
22,GGCAAGAA,0.22
23,ATATATTA,0.329
24,ATCGAAGA,0.171
25,CTGCACGC,-0.0205

row,Sequence,PBM E-score
1,ACAAGGGA,-0.144
2,GCGCCTGA,0.16
3,GGGGCAAA,0.0199
4,AGAATCTC,-0.0977
5,CACCGCAA,0.0442
6,AGGCCGGG,-0.163
7,GTCTAAGA,0.0284
8,CACCTTTA,-0.0604
9,CTTCCCAC,-0.0242
10,AGCGCCCG,-0.00709
11,ACCGTCTA,-0.0765
12,AACGCGCC,0.361
13,AAGGCGAC,0.224
14,CAGTCTCC,-0.209
15,GGGCGACA,0.0209
16,ACCAAACA,0.201
17,AGTTCGCC,0.159
18,AGAGGCGG,0.061
19,ACGGCCCA,0.333
20,ACAAAGTG,-0.0329
21,CGGCTCCA,0.425
22,CAAGCGGC,0.466
23,CGTGCCCA,0.235
24,ATCGCGCG,0.235
25,TATCTCCA,0.103

row,Sequence,PBM E-score
1,ACAGCCGC,0.25
2,CGTACGGA,0.302
3,CGCAAGGC,0.388
4,GAGCCATA,0.0155
5,ACCTCGTA,-0.0684
6,ACACCTTA,0.0262
7,CGACGCCC,0.0245
8,CAAGACGG,-0.0357
9,CAAAGGGG,-0.262
10,AATCGTAC,0.12
11,AAGGAGAA,-0.131
12,AGAGCCGG,-0.0632
13,CATAATGC,0.0509
14,CGCGCGGA,0.256
15,ATCTTGAG,-0.0881
16,CTCCCTGC,-0.293
17,CGGCTCTA,0.425
18,CACCGCTC,-0.0467
19,GACGCCGA,0.304
20,ATGACTTC,0.00281
21,ATAACCCC,-0.223
22,CAGCGCCG,0.446
23,ATCATAAC,0.161
24,AATCCTGT,-0.037
25,ACGCGCCG,0.412

row,Sequence,PBM E-score
1,AACGGCAT,0.451
2,CCGCACAG,0.201
3,ATCGCGCC,0.394
4,AAAGCACG,0.0591
5,ACGCCCTA,0.127
6,GACGGCCA,-0.0395
7,ATACTCGC,-0.0916
8,CTCGCCAC,-0.0166
9,ACGCACGC,0.265
10,GCCGCTTA,0.39
11,TCCGAAAA,-0.159
12,CTCTGGTA,-0.177
13,ACAACGAT,0.00545
14,AAAGGCGG,0.111
15,CGCCATCA,-0.144
16,GAAACGCC,0.289
17,GTCGGCTA,-0.0709
18,GAGCTCTA,-0.101
19,CCAACTGA,-0.167
20,AGCATGCG,0.016
21,CCCTTATA,-0.15
22,CCGCATTC,0.105
23,ATGCCGTC,0.406
24,ACGCCTCC,-0.102
25,CGGCACGA,0.459

row,Sequence,PBM E-score
1,AAGGACCG,-0.117
2,CACCGTAG,-0.0209
3,CCAACCTA,-0.175
4,CAGCGCCC,0.188
5,ACCACGGA,-0.0752
6,CGAACGGC,0.467
7,AGTGCCGG,0.211
8,GACGGCAA,0.325
9,ACCAACGG,0.173
10,GTGCCGCA,0.483
11,GTGCCAAA,0.119
12,GTCGGCAA,0.0611
13,CTTGCTTA,-0.203
14,GAATGCCA,0.134
15,ACTGCGGC,0.381
16,CAACCTTG,0.0792
17,GCCGTACA,0.459
18,AAATGCAA,0.0071
19,GCGACTGA,-0.227
20,ACCTAGCC,-0.186
21,AGCGCCCT,0.319
22,AAGGCACC,0.402
23,AACCTATG,0.053
24,AGTCGCCC,-0.174
25,ACTGCGGA,0.0949

row,Sequence,PBM E-score
1,GCGCCCAA,0.119
2,GCCGCTCC,0.398
3,CCGCGTCA,0.214
4,ACTATACC,-0.017
5,ACCGCTCC,-0.223
6,CCCGTCCC,-0.249
7,CGAGAAAG,-0.0578
8,GGCACGAA,0.389
9,AACGCCGT,0.482
10,AACTACGG,-0.0064
11,AGCCTCGG,-0.0283
12,CACGAGGG,-0.253
13,ACGCACGA,0.237
14,GTCGGCGA,-0.0125
15,CAGACGGG,-0.242
16,AGATGCCT,0.107
17,AGTATAAA,0.297
18,ACGGCACC,0.484
19,AGGCAAAA,0.344
20,AGGCAACA,0.143
21,CAGCCGCG,0.259
22,TAACGGCA,0.31
23,AGCCGTGA,0.343
24,GATCCATA,0.134
25,AGGCTCAA,0.0744

row,Sequence,PBM E-score
1,CTACGGAA,0.0958
2,TAGGGGAA,-0.171
3,CGGCTTAC,0.104
4,TAAGTCAA,-0.0101
5,AGACTTTC,-0.256
6,CGCTTACA,0.0771
7,CGGCGGGA,0.207
8,ACGGCGAT,0.479
9,GCGGCCGA,0.139
10,TCAAAGAA,-0.0561
11,CGGCAACG,0.368
12,CCCAAATA,-0.153
13,AGGCACCT,0.135
14,GCATTGGC,-0.0163
15,AATGGCGT,0.161
16,AACAGAGC,0.00906
17,AGACCGCC,-0.0258
18,CAGGCGTC,-0.00022
19,ACCCTGAG,-0.216
20,GAGGCCGC,0.095
21,AGTAGTGA,-0.0104
22,CCCTCTTC,-0.308
23,AGGTAAGC,-0.118
24,CTCGAAAG,-0.053
25,CCCCTTAA,-0.172

row,Sequence,PBM E-score
1,GGTTTATA,0.0512
2,CGACGGCG,0.353
3,CGATCGAG,0.0366
4,AACGAGAC,-0.0773
5,ACATGGCC,0.147
6,CCGTTCTA,0.237
7,AAAACCTA,0.0597
8,GGCACTAA,0.392
9,CCTCCAGA,0.0135
10,GCCGCAAC,0.366
11,AGGCACTA,0.301
12,ATCAGAGC,0.0942
13,CTATGCCC,-0.0982
14,CACCGTAC,0.121
15,GCGCCACA,0.334
16,GACGGCTC,0.307
17,CAAGCGGG,-0.168
18,AAAAGAAT,0.322
19,AACACGGA,0.199
